The results in this text go back to PubChem BioAssay (NCATS).

Results filed as inconclusive are left out. A number with no mark means an inactive call. Active and inactive are the calls of the source. Calls follow the shape of the dose curve; as a rule, active = well fitted inhibition curve with a large enough effect; inconclusive = small, poorly fitted or top-dose-only effect; inactive = flat fitted curve, though single readings scatter.
% is scaled to controls: 0 for no effect and ±100 for the full control effect; potency is read from the fitted curve at half-maximal effect.

In the experiment the test system is MCC-26. Put plainly: qHTS assay to identify novel small-molecules to repurpose for Merkel cell carcinoma treatment (AID 1296009). Also: nearly all actives have a fitted effect of over 60% in size. As to conditions: MCC and control cell lines, CellTiter-Glo viability, 72 h; series mostly up to 46 µM; activity change, negative = cytotoxicity: at the top concentration. The text has this: MCC is a rare and aggressive neuroendocrine skin cancer with limited treatment options. Approximately 80% of MCCs have the Merkel cell polyomavirus (MCPyV) DNA integrated into the host genome (virus-positive: VP-MCC) and viral oncogenes drive oncogenesis. The remaining MCCs are virus-negative (VN-MCC) and are caused by UV mutagenesis. To identify novel treatments for VP-MCC and/or VN-MCC we screened three VP-MCC cell lines (WAGA, MKL-1, MKL-2), three VN-MCC cell lines (MCC-13, MCC-26, UISO), and four immortalized, non-transformed control cell lines (HaCaT, HEK293T, CRL7250, NIH-3T3) against ~2,400 compounds in the NCGC Pharmaceutical Collection (NPC) and ~1,900 compounds in the Mechanism Interrogation PlatE (MiPE). Using cell viability as a readout (CellTiter-Glo assay) we found both overlapping and distinct drugs that can be repurposed for the treatment of VP-MCC and VN-MCC.
A high-throughput screen was conducted in 1536-well white flat bottom plates (Corning) on a Kalypsys robotic system. Cell lines WAGA, MKL-1, MKL-2, MCC-13, MCC-26, UISO, HaCaT, HEK293T, CRL7250, and NIH-3T3 were screened against 2 small molecule annotated drug libraries NPC and MIPE in dose response (8 and 11 pt. respectively) measuring cell viability after 72 hours of incubation. […] A 1,536 pintool (Kalypsys) was used to transfer 23 nL of compound in DMSO to the 1,536-well assay plates. After 72 hr incubation at 37 degree celsius, 2.5 uL of CellTiter-Glo (Promega) was dispensed into each well using a BiorapTR. Plates were incubated at room temperature for 10 min, transferred to a ViewLux (PerkinElmer) and the luminescence was recorded using an exposure time of 2 seconds. Relative luminescence units (RLUs) were normalized to in-plate controls (no cells as a positive (cytotoxicity) control, DMSO as negative control) and the normalized data was processed using NCATS in-house software.
Regarding `O=c1cc(-c2ccccc2)oc2ccccc12`, the “activity change, negative = cytotoxicity” value was -10.6% [at 92.7 µM].
The same measure, in the same setting: to `COc1cc2c3cc1Oc1cc(ccc1O)C[C@@H]1c4c(cc(OC)c(O)c4Oc4ccc(cc4)C[C@@H]3N(C)CC2)CC[N+]1(C)C` belongs -0.724%; to `CC(C)OC(=O)c1cc(C(=O)OC(C)C)cc([N+](=O)[O-])c1`, 6.23% [at 92.7 µM]; to `Nc1ccc(C(=O)O)c(O)c1`, 13.9%.
The same measure, in the same setting: the same measure for `C#CC1(O)CC[C@H]2[C@@H]3CCC4=CCCC[C@@H]4[C@H]3CC[C@@]21C` (stereo not given in full): -7.11%.
Still for that read-out and setting: the same measure for `c1ccc(CCNc2nc(-c3ccccc3)cs2)cc1`: -9.23%; for `CN(C)[C@@H]1C(=O)C(C(=O)NCN2CCCC2)=C(O)[C@@]2(O)C(=O)C3=C(O)c4c(O)cccc4[C@@](C)(O)C3C[C@@H]12` (stereo not given in full): 5.13%.
With `CCCCCCCC/C=C/C(=O)O`, the “activity change, negative = cytotoxicity” value was -0.82%.
On the same count and under the same terms, to `O=c1[nH]c2ccccc2n1CCCN1CCN(C(c2ccccc2)c2ccccc2)CC1` belongs -26.7%.
Same read-out and setting: to `O=C(Nc1ccc(C(=O)O)c(O)c1)c1ccccc1` belongs 0.248%; to `Cc1ccc(O)c(-n2nc3ccccc3n2)c1`, -3.36%; to `Nc1cc(-c2ccncc2)c[nH]c1=O`, 7.34%.
Same read-out and setting: the same measure for `COc1ccnc2c1CCCCC2S(=O)c1nc2ccccc2[nH]1` (stereo not given): 14.7%.
Turning to `[O-][n+]1ccccc1SSc1cccc[n+]1[O-]`, the Potency was 0.146 µM (active).
Consider `O=Cc1ccc(O)c(O)c1O`, for which the “activity change, negative = cytotoxicity” value was -4.69%.
Still for that read-out and setting: the same measure for `CCCCCCCCCCCC(=O)[O][Sn]([CH2]CCC)([CH2]CCC)[O]C(=O)CCCCCCCCCCC`: 7.66%.
Still for that read-out and setting: to `CCCC(=O)OC[C@@H](OC(=O)CCC)[C@@H](OC(=O)CCC)[C@H](Cn1c2nc(=O)[nH]c(=O)c-2nc2cc(C)c(C)cc21)OC(=O)CCC` belongs 0.389%; to `O=C1CN(/N=C/c2ccc([N+](=O)[O-])o2)C(=O)N1`, -4.33%.
`CC1(C)S[C@@H]2[C@H](NC(=O)[C@H](N)c3ccccc3)C(=O)N2[C@H]1C(=O)O`: the “activity change, negative = cytotoxicity” value is 8.37%.
The same measure, in the same setting: the same measure for `Nc1ccc(O)c(C(=O)O)c1`: 12.9%.
Same read-out and setting: to `O=C(OCc1ccccc1)c1ccccc1` belongs 6.94%; to `CC(C)(C)c1nnc(NS(=O)(=O)c2ccc(N)cc2)s1`, -7.17%; to `CC(=O)c1ccc(OCC(=O)N2CCCCC2)cc1`, 12.2%.
Still for that read-out and setting: to `COc1ccc(-c2cc(=S)ss2)cc1` belongs 1.63%.
For `CCCOC(=O)c1ccc(O)cc1`, the “activity change, negative = cytotoxicity” value was -3.16% [at 92.7 µM].
Still for that read-out and setting: the same measure for `c1ccc2sc(SN3CCOCC3)nc2c1`: 0.525%; for `Cc1c(C(=O)O)c(O)cc2c1C(=O)c1c(O)c([C@@H]3O[C@H](CO)[C@@H](O)[C@H](O)[C@H]3O)c(O)c(O)c1C2=O`: -19.3%.
Same read-out and setting: the same measure for `C=CCCCCCCCCC(=O)O`: 2.51%.
Same read-out and setting: to `CC(=O)SCC(CC(=O)c1ccc(C)cc1)C(=O)O` (stereo not given) belongs 3.95%.
Turning to `Nc1nc2ccc([N+](=O)[O-])cc2s1`, the “activity change, negative = cytotoxicity” value was 1.03% [at 92.7 µM].
Still for that read-out and setting: to `Nc1ccc(O)c([N+](=O)[O-])c1` belongs 11% [at 92.7 µM]; to `O=C(O)Cc1ccc2c(c1)C(=O)c1ccccc1CO2`, 4.23%.
The same measure, in the same setting: the same measure for `Cc1c(N)c(=O)n(-c2ccccc2)n1C`: -15.4%; for `Cc1[nH]cnc1CN1CCc2c(c3ccccc3n2C)C1=O`: 8.82%; for `CCOC(=O)c1ccccc1O`: 7.36%.
Same read-out and setting: the same measure for `O=C(O)/C=C\C(=O)O`: -2.43%.
As to `COC(=O)c1nc(Cl)c(Cl)nc1N`, the Potency is 8.41 µM (active).
On to `CCC1C(=O)OCC1Cc1cncn1C` (stereo not given), for which the “activity change, negative = cytotoxicity” value was 1.34%.
The same measure, in the same setting: to `CCCCCCOc1ccccc1C(N)=O` belongs -13.4%; to `Nc1c(CC(=O)O)cccc1C(=O)c1ccc(Br)cc1`, 4.12%.
